Source: PubChem BioAssay (EPA / NIEHS)
The source made the active and inactive calls. The calls were made as follows: active = hit-call score of the fitted dose curve at least 0.9, where 1 is the maximum; inactive = score below 0.9.

assay: CEETOX_H295R_ESTRONE: CeeTox H295R High-throughput Steroidogenesis Assay for Estrone (AID 2283441); details: actives raise or lower the signal;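 also: estrone secreted into medium measured by LC-MS/MS after dansyl derivatization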;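 as to AC50: human adrenal H295R cells prestimulated with forskolin for two days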
Summary of the method: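 Forskolin-stimulated H295R cells are treated 48 h with chemical, and estrone in the medium is measured by LC-MS/MS. Activity is fitted in both directions relative to DMSO controls, with chemicals diluted until MTT viability reaches at least 70%.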

Row | Structure (SMILES) | outcome | AC50
1 | CN(C)c1ccc2nc3ccc(=[N+](C)C)cc-3sc2c1 | inactive | 
2 | O=C(OCc1ccccc1)c1ccc(O)cc1 |  | 37.5 µM (active)
3 | C=C[C@@]1(C)CC(=O)[C@]2(O)[C@@]3(C)[C@@H](O)CCC(C)(C)[C@@H]3[C@H](O)[C@H](OC(C)=O)[C@@]2(C)O1 |  | 0.719 µM (active)
4 | COc1ccc(-c2coc3cc(O)cc(O)c3c2=O)cc1 | inactive | 
5 | C=CC(=O)OCCCCCCOC(=O)C=C | inactive | 
6 | CCOC(=O)C1=NN(c2ccc(Cl)cc2Cl)C(C)(C(=O)OCC)C1 (centres undefined) | inactive | 
7 | CCN1CN(CC)CN(CC)C1 | inactive | 
8 | COc1ccc(C(=O)c2ccccc2)c(O)c1 | inactive | 
9 | O=C(O)c1cc(O)c2ccccc2c1O | inactive | 
